Reference: PubChem BioAssay (NCATS)
Records with an inconclusive call do not appear. Values without a mark were called inactive. The source made the active and inactive calls. Calls come from the whole dose curve; as a rule, active = well fitted cell-killing curve with a large enough effect; inconclusive = small, poorly fitted or top-dose-only effect; inactive = no such curve, though single readings can be large or run the other way.

Test: qHTS of pediatric cancer cell lines to identify multiple opportunities for drug repurposing: Primary screen for A673 cells (AID 1347092); note: nearly all actives have a fitted effect of over 45% in size
Conditions: A673 Ewing sarcoma viability, CellTiter-Glo ATP luminescence, 48 h; series mostly up to 46 µM; activity change, negative = cytotoxic: at the top concentration
Method in brief: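 Titration-based qHTS on A673 cells: MIPE compounds spanned 11 points (0.78 nM to 46 µM final), NPC compounds 8 points (0.59 nM to 46 µM final). Viability after 48 h was measured by ATP luminescence.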
% is set by controls: 0 for no effect and ±100 for the full control effect; potency is the fitted concentration of half-maximal effect.

Row | Compound | Potency | activity change, negative = cytotoxic [%]
1 | NC1[C@H]2CN(c3nc4c(cc3F)c(=O)c(C(=O)O)cn4-c3ccc(F)cc3F)C[C@@H]12 (some centres not stated) | 13.3 µM (active) | 
2 | CCCCc1ncc(/C=C(\Cc2cccs2)C(=O)O)n1Cc1ccc(C(=O)O)cc1 |  | -3.84
3 | COC(=O)C1=C(C)NC(C)=C(C(=O)OC)C1c1ccccc1[N+](=O)[O-] |  | -4.05
4 | CSc1ccc2c(c1)N(CCC1CCCCN1C)c1ccccc1S2 (configuration not stated) | 21.1 µM (active) | 
5 | CCN(CC)CCCC(C)Nc1c2ccc(Cl)cc2nc2ccc(OC)cc12 (configuration not stated) | 21.1 µM (active) | 
6 | C=Cc1c(C)c2cc3[nH]c(cc4nc(cc5nc(cc1[nH]2)C(C)=C5CCC(=O)O)C(CCC(=O)O)=C4C)c(C)c3C=C |  | -2.16
7 | OCCN1CCN(CCCN2c3ccccc3Sc3ccc(Cl)cc32)CC1 | 21.1 µM (active) | 
8 | C[C@H](NC(CCc1ccccc1)C(=O)O)C(=O)N1CCC[C@H]1C(=O)O (some centres not stated) |  | 7.02
9 | O=C1NC(=O)[C@@]2(CCOc3ccc(F)cc32)N1 |  | -11.4
10 | CN1CCC[C@@H]1Cc1c[nH]c2ccc(CCS(=O)(=O)c3ccccc3)cc12 |  | 0.0344
11 | CN(C)CCCN1c2ccccc2Sc2ccc(Cl)cc21 | 21.1 µM (active) | 
12 | CC(C)c1c(C(=O)Nc2ccccc2)c(-c2ccccc2)c(-c2ccc(F)cc2)n1CC[C@@H](O)C[C@@H](O)CC(=O)O | 21.1 µM (active) | 
13 | O=Cc1ccccc1C=O |  | -4.27
14 | CN(C)CC[C@@H](c1ccc(Cl)cc1)c1ccccn1 |  | -2.66
15 | C[C@H]1O[C@@H](n2cc(F)c(=O)[nH]c2=O)[C@H](O)[C@@H]1O |  | -29.4
16 | COc1cc(C)c(Cc2cnc(N)nc2N)cc1OC |  | 15.5
17 | CC(C)(C(=O)O)c1ccc(C(O)CCCN2CCC(C(O)(c3ccccc3)c3ccccc3)CC2)cc1 (configuration not stated) |  | 9.28
